We go through 14 molecules from PubChem BioAssay.

Test [1] relates to PRMT1 (protein arginine N-methyltransferase 1). The test is described as follows: PRMT1 binders on small-molecule microarrays, primary screen, biochemical, small-molecule microarray, 635 nm fluorescence (AID 1088).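 Also: binding of Prmt1 protein to compounds spotted on small-molecule microarray slides.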 Conditions: small-molecule microarray binding, higher = more signal.
A short description of test [2]: yeast growth modulation, basal conditions, primary screen, YJM789 clinical isolate, OD600, 24 h (AID 1089).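 Also: growth of clinical yeast isolate S. cerevisiae YJM 789 seeded 1000 cells per well; test concentration not given here.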 The settings on record: S. cerevisiae YJM789 growth, higher = more signal, called active from +8 up or from −8 down.
A short description of test [3]: fission yeast growth modulation, primary screen, strain 972, OD600, 24 h, no modulator (AID 1090).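 Also: basal condition with compound alone and no growth modifier present; test concentration not given here.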 Conditions: S. pombe 972 growth, higher = more signal, called active from +8 up or from −8 down.
Test [4] is described as follows: S. cerevisiae growth modulation with rapamycin, primary screen, strain BY4716, OD600, 96 h (AID 1091). Also: test concentration not given here. Conditions: higher = more signal, called active from +8 up or from −8 down.
Test [5] deals with Torsin-1A-interacting protein 2 (Homo sapiens) (UniProt Q8NFQ8). The test is described as follows: LULL1 binders on small-molecule microarray, primary screen, cell lysate, human LULL1 lysate, 635/667 nm fluorescence (AID 1092).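 Also: probe is lysate of COS7 cells overexpressing human LULL1; score merges per-feature 667 nm fluorescence with signal-to-noise.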 The settings on record: hLULL1 lysate binding, 635 nm fluorescence, higher = more signal.
Test [6] is described as follows: E. coli growth modulation, two-sided OD650, primary screen, E. coli filamentation project, strain DRC41, 24 h (AID 1093).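 Also: MC1000 strain lacking acrAB efflux and sulA so SOS filamentation is blocked; test concentration not given here.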 The settings on record: OD650, 24 h, higher = more signal, called active from +8 up or from −8 down.
Test [7] is described as follows: small-molecule microarray binders of probe aLefty2, primary screen, biochemical, biotinylated probe, 635/667 nm fluorescence (AID 1094).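 Also: score merges spot fluorescence near 667 nm with spot signal-to-noise ratio.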 The settings on record: higher = more signal.
The subject of test [8] is Noggin (protein binding on small-molecule microarray). The test is described as follows: Noggin binders on small-molecule microarray, primary screen, biochemical, 635/667 nm fluorescence (AID 1095).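 Also: score merges 667 nm feature fluorescence with signal to noise over triplicate slides.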 The settings on record: 635 nm fluorescence, higher = more signal.
For test [9], the target named is Neurogenic locus notch homolog protein 3 (Homo sapiens) (UniProt Q9UM47). As to the kind of experiment: NOTCH3 binders on small-molecule microarray, primary screen, biochemical, 635/667 nm fluorescence (AID 1096). Conditions: NOTCH3 binding, 635 nm fluorescence, higher = more signal.
Test [10] can be described thus: small-molecule microarray binders of probe aEGFR, primary screen, biochemical, biotinylated probe, 635/667 nm fluorescence (AID 1097).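 Also: probe is a biotinylated anti-EGFR antibody binding compounds printed on slides; score combines fluorescence near 667 nm and signal to noise of each spot.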 The settings on record: higher = more signal.

Active and inactive are the calls of the source.

Torsin-1A-interacting protein 2 (Homo sapiens), sequence (Q8NFQ8 whole entry, looked up): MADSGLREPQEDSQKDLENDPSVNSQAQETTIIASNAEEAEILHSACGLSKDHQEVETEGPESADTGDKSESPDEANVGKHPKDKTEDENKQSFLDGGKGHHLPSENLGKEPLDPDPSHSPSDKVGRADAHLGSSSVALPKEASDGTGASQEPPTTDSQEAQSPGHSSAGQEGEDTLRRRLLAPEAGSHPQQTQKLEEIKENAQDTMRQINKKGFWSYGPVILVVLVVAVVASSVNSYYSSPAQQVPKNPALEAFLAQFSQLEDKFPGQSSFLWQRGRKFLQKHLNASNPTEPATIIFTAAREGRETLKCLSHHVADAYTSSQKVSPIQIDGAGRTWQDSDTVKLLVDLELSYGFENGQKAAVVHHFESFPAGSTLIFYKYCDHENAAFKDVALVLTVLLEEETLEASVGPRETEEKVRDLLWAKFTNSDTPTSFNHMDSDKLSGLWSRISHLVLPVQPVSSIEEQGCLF
Neurogenic locus notch homolog protein 3 (Homo sapiens), sequence (Q9UM47 whole entry, looked up): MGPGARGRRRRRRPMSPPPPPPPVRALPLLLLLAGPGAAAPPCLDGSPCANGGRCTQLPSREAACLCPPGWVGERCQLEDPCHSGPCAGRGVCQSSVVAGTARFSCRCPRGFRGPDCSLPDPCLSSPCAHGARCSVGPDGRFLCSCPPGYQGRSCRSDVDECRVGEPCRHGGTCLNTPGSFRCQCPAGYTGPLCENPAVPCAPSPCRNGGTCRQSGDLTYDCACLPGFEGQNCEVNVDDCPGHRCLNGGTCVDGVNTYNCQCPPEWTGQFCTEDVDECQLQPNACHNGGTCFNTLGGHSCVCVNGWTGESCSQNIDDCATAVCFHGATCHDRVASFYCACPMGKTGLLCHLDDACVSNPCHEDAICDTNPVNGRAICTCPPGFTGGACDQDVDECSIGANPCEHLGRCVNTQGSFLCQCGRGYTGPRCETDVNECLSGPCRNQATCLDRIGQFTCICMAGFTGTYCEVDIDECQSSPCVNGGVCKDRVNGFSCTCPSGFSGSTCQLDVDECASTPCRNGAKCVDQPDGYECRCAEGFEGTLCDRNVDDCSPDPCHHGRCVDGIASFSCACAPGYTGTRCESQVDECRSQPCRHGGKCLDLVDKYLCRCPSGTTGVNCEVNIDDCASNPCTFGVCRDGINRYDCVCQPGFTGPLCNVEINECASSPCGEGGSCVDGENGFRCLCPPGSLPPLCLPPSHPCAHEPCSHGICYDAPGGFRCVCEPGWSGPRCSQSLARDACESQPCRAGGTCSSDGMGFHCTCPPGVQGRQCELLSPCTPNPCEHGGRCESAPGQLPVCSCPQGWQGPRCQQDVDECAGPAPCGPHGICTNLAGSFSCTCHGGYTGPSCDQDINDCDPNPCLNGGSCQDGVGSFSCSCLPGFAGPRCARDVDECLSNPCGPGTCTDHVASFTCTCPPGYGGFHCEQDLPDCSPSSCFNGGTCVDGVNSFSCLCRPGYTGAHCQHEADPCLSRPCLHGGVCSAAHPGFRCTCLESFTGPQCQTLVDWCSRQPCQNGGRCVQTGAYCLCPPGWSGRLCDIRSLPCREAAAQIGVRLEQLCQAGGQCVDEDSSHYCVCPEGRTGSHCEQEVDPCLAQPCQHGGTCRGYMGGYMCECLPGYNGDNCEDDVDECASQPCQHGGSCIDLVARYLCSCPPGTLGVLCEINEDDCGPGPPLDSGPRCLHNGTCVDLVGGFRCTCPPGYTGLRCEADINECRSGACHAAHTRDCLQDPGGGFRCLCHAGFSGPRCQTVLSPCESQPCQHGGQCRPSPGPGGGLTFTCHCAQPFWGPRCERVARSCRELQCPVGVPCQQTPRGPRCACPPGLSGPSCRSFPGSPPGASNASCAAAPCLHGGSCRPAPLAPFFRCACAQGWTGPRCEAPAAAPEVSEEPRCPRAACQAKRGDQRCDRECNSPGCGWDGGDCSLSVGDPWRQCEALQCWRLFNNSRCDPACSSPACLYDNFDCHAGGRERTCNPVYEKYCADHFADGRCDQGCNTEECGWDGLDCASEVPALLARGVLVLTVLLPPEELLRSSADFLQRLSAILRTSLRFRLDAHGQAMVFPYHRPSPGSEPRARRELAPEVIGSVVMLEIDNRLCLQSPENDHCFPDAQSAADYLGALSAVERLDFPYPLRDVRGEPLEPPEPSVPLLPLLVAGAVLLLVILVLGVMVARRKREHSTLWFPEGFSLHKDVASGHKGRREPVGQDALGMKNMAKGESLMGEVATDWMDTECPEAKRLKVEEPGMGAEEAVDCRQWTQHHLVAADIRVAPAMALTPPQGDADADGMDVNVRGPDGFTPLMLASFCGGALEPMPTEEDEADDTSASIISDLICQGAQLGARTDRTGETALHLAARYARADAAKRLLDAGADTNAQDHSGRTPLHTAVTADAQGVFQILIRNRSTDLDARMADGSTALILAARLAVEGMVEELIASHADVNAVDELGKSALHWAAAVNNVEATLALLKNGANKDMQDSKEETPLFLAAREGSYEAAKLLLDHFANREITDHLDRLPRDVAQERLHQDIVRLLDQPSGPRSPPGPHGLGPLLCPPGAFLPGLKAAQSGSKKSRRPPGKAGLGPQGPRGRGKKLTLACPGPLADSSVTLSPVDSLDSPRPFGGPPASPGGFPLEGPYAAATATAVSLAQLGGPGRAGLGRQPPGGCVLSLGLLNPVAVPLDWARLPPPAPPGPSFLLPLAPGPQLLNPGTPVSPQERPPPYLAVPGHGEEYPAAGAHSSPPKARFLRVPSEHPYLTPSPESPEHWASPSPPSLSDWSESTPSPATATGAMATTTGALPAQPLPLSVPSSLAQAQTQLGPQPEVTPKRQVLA

Regarding `CCOC(=O)C[C@H]1[C@H](OC(=O)c2ccc(C(=O)c3ccccc3)cc2)[C@@H](NC(=O)c2ccc(-c3ccccc3)cc2)c2cc(OCCCO)ccc2N1C(=O)Cc1ccc(OC)cc1`, the composite z-score is 0.845 in test [1]; 0.861 in test [5]; 0.259 in test [7]; 0.601 in test [8]; 0.378 in test [9]; -0.0302 in test [10]. For the same molecule, the z-score in test [2] is 0.233 (inactive); in [3], 0.838 (inactive); in test [4], 0.876 (inactive); in [6], 0.24 (inactive).

In the case of `O=C(C1N=C(c2ccc(OCCCO)cc2)N(c2ccccc2)O1)N1CCCCC1` (stereo not given), the composite z-score is 1.54 in test [1]; 2.95 in [5]; 0.226 in test [7]; 0.684 in [8]; 0.288 in test [9]; 0.0542 in test [10]. The z-score in test [2] was -0.537 (inactive); in test [3] it was -0.734 (inactive); in [4] it was 0.0484 (inactive); in test [6], 0.828 (inactive).

For the molecule `O=C(O)[C@@H]1C[C@@H]2C(=O)N3CCC[C@H]3C(=O)N2[C@@H]1c1ccc(O)cc1`, the composite z-score in test [1] was 1.56; in test [5] it was 1.34; in [7] it was 0.226; in test [8], 1.93; in test [9], 1.01; in test [10], 0.12. In addition, the z-score was -0.475 (inactive) in test [2], -0.854 (inactive) in test [3], 0.0128 (inactive) in test [4] and 2.46 (inactive) in [6].

Consider `CCCCCN1CC=CC23O[C@@H]4/C=C\CCCOC(=O)C4[C@H]2C(=O)N(C(C)CO)[C@@H]3C1=O` (stereo not given in full), for which the composite z-score in test [1] was 1.14; in test [5], 1.86; in test [7], -0.125; in test [8], -1.33; in test [9] it was -0.365; in test [10] it was -0.213. The z-score in [2] is -0.145 (inactive); in test [3], -1.52 (inactive); in test [4], -0.744 (inactive); in test [6] it was 0.815 (inactive).

For the molecule `CCOC(=O)C[C@H]1[C@H](OC(=O)Cc2ccc3c(c2)OCO3)[C@@H](NC(=O)c2ccc3ccccc3n2)c2cc(OCCCO)ccc2N1C(=O)c1ccc2ccccc2n1`, the composite z-score in test [1] was 0.755; in [5] it was 1.03; in [7], -0.0708; in test [8], 0.719; in [9], 0.497; in test [10], -0.124. Besides, the z-score in test [2] was -2.47 (inactive); in [3] it was -1.99 (inactive); in test [4], -0.727 (inactive); in test [6], 2.22 (inactive).

On to `CC(C)c1ccc(NN2C(C(O)c3ccc(C#N)cc3)C=CC3C(=O)N(c4ccccc4)C(=O)C32)cc1` (stereo not given), for which the composite z-score is 1.54 in test [1]; 3.36 in test [5]; 0.286 in test [7]; -0.144 in [8]; 1.07 in test [9]; 0.16 in test [10]. Further, the z-score in test [2] was 0.902 (inactive); in test [3] it was 0.608 (inactive); in test [4], 0.44 (inactive); in test [6] it was -1.27 (inactive).

For the molecule `CC#CCO[Si](C#Cc1ccccc1)(C(C)C)C(C)C`, the composite z-score in [1] was -0.877; in [5], -0.669; in test [7], -0.135; in test [8] it was 0.709; in [9] it was 0.231; in [10] it was -0.203. For the same molecule, the z-score in test [2] was -1.72 (inactive); in test [3], -19.5 (active); in test [4], -1.86 (inactive); in [6] it was -0.304 (inactive).

As to `CCCCC(=C=CC[C@H](O)c1ccc(OCCO)cc1)CCO`, the composite z-score in test [1] was -0.0461; in test [5], 2.24; in test [7], -0.179; in [8], -0.124; in [9], -0.65; in [10], -0.232. Besides, the z-score in [2] is -0.879 (inactive); in [3], -0.982 (inactive); in [4], -1.02 (inactive); in test [6], -0.0915 (inactive).

Turning to `CCCC=C(CCC)[C@@H](NC(=O)c1cccs1)c1ccc(C(=O)OC)cc1`, the composite z-score in test [1] is -1.88; in [5], 0.905; in [7], 1.18; in [8], 0.542; in test [9], 0.587; in [10], 0.925. In addition, the z-score was -0.0214 (inactive) in test [2], 0.598 (inactive) in [3], -0.0964 (inactive) in test [4] and -0.0658 (inactive) in [6].

Regarding `[N-]=[N+]=Nc1ccccc1[C@@H]1OC(c2ccc(OCCCO)cc2)=N[C@]1(Cc1ccccc1)C(=O)N1CCCCC1`, the composite z-score in test [1] was 1.53; in test [5], 3.27; in [7], 0.0277; in test [8], 0.847; in test [9], 1.04; in [10] it was 0.001. For the same molecule, the z-score in test [2] is -0.286 (inactive); in test [3] it was -0.487 (inactive); in [4], 1.49 (inactive); in test [6], 0.27 (inactive).

For the molecule `COc1ccc(CCNC(=O)[C@@]2(Cc3ccccc3I)c3ccccc3C(=O)N(C3CCCCC3)[C@H]2c2ccc(CO)cc2)cc1`, the composite z-score in [1] was 1.36; in [5], 2.3; in test [7], -0.0176; in test [8], -0.275; in test [9] it was 0.566; in [10] it was -0.115. Also, the z-score was -2.01 (inactive) in test [2], -1.81 (inactive) in test [3], -0.742 (inactive) in test [4] and -1.41 (inactive) in test [6].

For `Cc1ccc(S[C@]2(C(=O)NCc3ccccc3)CC(=O)N(C3CCCCC3)[C@@H]2c2ccc(CO)cc2I)cc1`, the composite z-score was 1.15 in test [1]; 2.72 in [5]; -0.0948 in [7]; 0.147 in test [8]; 0.237 in [9]; -0.139 in [10]. Also, the z-score in [2] is -0.727 (inactive); in [3] it was -0.462 (inactive); in test [4] it was 0.861 (inactive); in test [6], -0.455 (inactive).

With `O=C1[C@H]2C=C(I)[C@H](C[C@@H]2OCCOCCO)[C@@]12CO2`, the composite z-score is 0.582 in test [1]; 0.6 in [5]; -0.239 in test [7]; 0.513 in [8]; 0.733 in [9]; -0.027 in test [10]. For the same molecule, the z-score in test [2] is 0.0387 (inactive); in [3], -0.342 (inactive); in [4], -0.155 (inactive); in [6], -0.935 (inactive).

For `CC1=C2[C@@H](CCc3ccccc3)OB(O)C[C@@H]2[C@@H]2C(=O)N(Cc3ccccc3)C(=O)[C@@H]2C1`, the composite z-score in test [1] is 0.433; in [5], 1.24; in test [7], -0.116; in test [8], 0.694; in test [9], 0.57; in [10], -0.0381. Also, the z-score in test [2] is -0.763 (inactive); in test [3] it was -2.47 (inactive); in test [4], -0.993 (inactive); in [6], -0.116 (inactive).
